# Experimental data taken from PubChem BioAssay AID1159580 (chemical genetic matrix, 2015).
# Out of some 5,500 compounds screened, about 2,000 (36%) were called active. Roughly 18% stayed inconclusive and do not appear here. The list shows a part of the results. A number with no mark means an inactive call. Rule as the data show it: active = normalized growth mostly below about 0.91 (no sharp cut-off); inconclusive = no clear call, values can overlap the other calls; inactive = mostly above about 0.92.
# Assay: chemical genetic growth profiling, strain panel (AID 1159580);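 also: tested at 20 µM; growth read once vehicle control cultures reached saturation at 30 °C; 1 = growth at the plate median or of vehicle wells; lower values mean less growth of the strain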
# Settings: S. cerevisiae deletion strains, growth OD
compound,measurement,setting,value
Cc1ccc2cc(NC(=O)c3ccco3)ccc2n1,normalized growth,"locus YAL013W, strain DEP1, active compounds read low",0.987
same,normalized growth,"locus YBR229C, strain ROT2, active compounds read low",0.998
same,normalized growth,"locus YCL061C, strain MRC1, active compounds read low",0.991
same,normalized growth,"locus YDL101C, strain DUN1, active compounds read low",1.02
same,normalized growth,"locus YDR150W, strain NUM1, active compounds read low",0.901
same,normalized growth,"locus YEL061C, strain CIN8, active compounds read low",0.895 (active)
same,normalized growth,"locus YGR078C, strain PAC10, active compounds read low",0.989
same,normalized growth,"locus YGR229C, strain SMI1, active compounds read low",0.989
same,normalized growth,"locus YHR030C, strain SLT2, active compounds read low",0.309 (active)
same,normalized growth,"locus YHR087W, strain rtc3, active compounds read low",1.01
same,normalized growth,"locus YJR043C, strain POL32, active compounds read low",0.998
same,normalized growth,"locus YJR075W, strain HOC1, active compounds read low",0.994
same,normalized growth,"locus YKL190W, strain CNB1, active compounds read low",0.9 (active)
same,normalized growth,"locus YLR039C, strain RIC1, active compounds read low",0.972
same,normalized growth,"locus YLR058C, strain SHM2 (second series), active compounds read low",1.01
same,normalized growth,"locus YLR085C, strain ARP6, active compounds read low",0.286 (active)
same,normalized growth,"locus YLR262C, strain YPT6, active compounds read low",1.01
same,normalized growth,"locus YML094W, strain GIM5, active compounds read low",0.96
same,normalized growth,"locus YMR219W, strain ESC1, active compounds read low",1
same,normalized growth,"locus YMR263W, strain SAP30, active compounds read low",0.938
same,normalized growth,"locus YMR307W, strain GAS1, active compounds read low",0.518 (active)
same,normalized growth,"locus YNL128W, strain TEP1, active compounds read low",0.962
same,normalized growth,"locus YNL153C, strain GIM3, active compounds read low",1
same,normalized growth,"locus YNL298W, strain CLA4 (second series), active compounds read low",0.807 (active)
same,normalized growth,"locus YNL322C, strain KRE1, active compounds read low",1.01
same,normalized growth,"locus YNR030W, strain Alg12, active compounds read low",0.841 (active)
same,normalized growth,"locus YPL055C, strain LGE1, active compounds read low",0.92
same,normalized growth,"locus YPL241C, strain CIN2, active compounds read low",0.804 (active)
same,normalized growth,"locus YPR135W, strain CTF4, active compounds read low",0.385 (active)
